# PubChem BioAssay
# The source made the active and inactive calls. The rule behind the calls is not given here.
# Assay: hESC survival regulators, cell-based (AID 493140);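 note: cells exposed to compounds for four days before counting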
# Conditions: human embryonic stem cell survival screen; hits give high values
row,SMILES,survival
1,CCNC1CC(N)C(OC2OC(CN)=CCC2N)C(O)C1OC1OCC(C)(O)C(NC)C1O (centres undefined),17.9 (inactive)
2,CC/C=C\C/C=C\C/C=C\C/C=C\C/C=C\CCC(=O)O[C@H](COCCCCCCCCCCCCCCCC)COP(=O)([O-])OCC[N+](C)(C)C,83.1 (inactive)
3,CCCCC[C@H](O)/C=C/C=C/C=C/[C@H](O)C/C=C\CCCC(=O)O,107 (inactive)
4,NCC1OC(O[C@@H]2C(O)[C@H](OC3C(O)C(N)CC(N)C3OC3OC(CO)C(O)C(O)C3N)O[C@@H]2CO)C(N)C(O)C1O (some centres undefined),5.75 (inactive)
5,COc1ccc2nccc(C(=O)O)c2c1,19.9 (inactive)
6,CCCCC/C=C\C[C@@H](O)/C=C/C=C/C=C/[C@@H](O)CCCC(=O)O,77.1 (inactive)
7,Cn1cnc2nc(NCCO)nc(NCc3ccccc3)c21,111 (inactive)
8,CC/C=C\C[C@H](O)/C=C/C=C\C/C=C\C/C=C\CCCC(=O)O,122 (inactive)
9,C[C@@H](O)CCC[C@H](O)/C=C/[C@@H]1[C@@H](C/C=C\CCCC(=O)O)[C@@H](O)C[C@H]1O,102 (inactive)
